The list is not random: actives were taken first. Their share in the collection is about 22%.
CYP2C19 inh: human CYP2C19 inhibition | actives 21% (n = 96,000) | AID 778 | inhibition, % at 5 µM | CYP2C19 Supersomes, luciferin-H EGE luminescence, 30 min;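 active means CYP2C19 inhibition above a set limit at 5 µM in the primary screen, cut at about 50% in these data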;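 further: plate controls were negative control wells for no effect and 2.5 mM tranylcypromine positive control for full effect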
Target sequence (P33261 whole entry, looked up): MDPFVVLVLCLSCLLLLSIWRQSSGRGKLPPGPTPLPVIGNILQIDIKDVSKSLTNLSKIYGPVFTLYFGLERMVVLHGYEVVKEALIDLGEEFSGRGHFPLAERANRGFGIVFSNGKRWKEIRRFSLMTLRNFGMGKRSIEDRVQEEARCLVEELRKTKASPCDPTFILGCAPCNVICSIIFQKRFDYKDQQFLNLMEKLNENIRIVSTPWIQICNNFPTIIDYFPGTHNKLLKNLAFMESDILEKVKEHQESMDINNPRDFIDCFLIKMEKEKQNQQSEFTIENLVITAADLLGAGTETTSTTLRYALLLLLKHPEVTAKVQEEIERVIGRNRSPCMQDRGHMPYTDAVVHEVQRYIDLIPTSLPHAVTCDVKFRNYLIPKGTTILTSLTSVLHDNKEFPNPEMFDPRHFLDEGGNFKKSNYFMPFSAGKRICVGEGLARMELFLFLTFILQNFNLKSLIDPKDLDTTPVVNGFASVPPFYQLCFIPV
CYP2C9 inh: human CYP2C9 inhibition; inhibition, % at 5 µM; CYP2C9 Supersomes, luciferin-H conversion, luminescence; AID 777; actives 20% (n = 96,000); P11712;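 active means blocking of liver enzyme CYP2C9 beyond about 50% at 5 µM, limit read from the data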
Measles CPE: protection of cells from measles virus; AID 841; Measles virus-infected cells, CPE protection, absorbance; protection (pct of control), % at 4 µM; actives 1.5% (n = 140,000); in the data active means protection mostly above about 24%, no sharp cut-off; inactive means mostly below about 26%
CYP2C9 activ: increases human cytochrome P450 2C9 activity; AID 1024; P11712; activation factor at 5 µM; recombinant CYP2C9, luciferin-H conversion, luminescence; active compounds read high; factor 1 = untreated enzyme, 0 = blocked; actives 1.4% (n = 96,000);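 active means activation factor of 2 or more for CYP2C9 at a 5 µM dose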;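 further: 0 = sulfaphenazole-blocked wells and 1 = vehicle-only wells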
CYP2C19 act: cytochrome P450 2C19 (human) activation; recombinant CYP2C19, luciferin-H EGE luminescence; active compounds read high; 0 = fully inhibited enzyme, 1 = untreated enzyme; activation factor at 5 µM; 96,000 tested, under 10 active; AID 1025;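 active means activation factor of at least 2 at 5 µM in the primary screen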;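 further: 0 = wells with 2.5 mM tranylcypromine and 1 = vehicle-only wells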
* marks the source's active call; other numbers are inactive results.

CCC(C)C12CN3CCN(CC(C)(C3)C1=O)C2 (stereo not drawn) was read as CYP2C19 inh 76.2*, CYP2C9 inh 76.8*, Measles CPE 14.9, CYP2C9 activ 0.2 and CYP2C19 act 0.2.
`O=C(c1cc2c(s1)CCCC2)N1CCC2(CC1)OCCO2` gave CYP2C19 inh 91.6*, CYP2C9 inh 30.2, Measles CPE 5.6, CYP2C9 activ 0.7 and CYP2C19 act 0.1.
`Cc1cccc(OP(=O)(Oc2ccccc2)OC(c2ccccc2)C(F)(F)F)c1` (stereo not drawn) gave Measles CPE 8.4.
Screening Cc1ccc(Cn2nnnc2CN2CCC(n3nnc4cc(C)ccc43)CC2)cc1 returned CYP2C19 inh 91.1*, CYP2C9 inh 95.8*, Measles CPE 4.1, CYP2C9 activ 0 and CYP2C19 act 0.1.
Screening FC(F)(F)c1ccc2c(c1)nnn2C1CCN(Cc2nnnn2Cc2ccccc2)CC1 returned CYP2C19 inh 48.1, CYP2C9 inh 92.6*, Measles CPE 3.9, CYP2C9 activ 0.1 and CYP2C19 act 0.5.
Screening Cc1c(C(=O)N2CCC3(CC2)OCCO3)oc2ccccc12 returned CYP2C19 inh 97.6*, CYP2C9 inh -13.2, Measles CPE 7.0, CYP2C9 activ 1.1 and CYP2C19 act 0.
Screening Cc1cc2c(s1)NC(=O)CN=C2c1cccs1 returned CYP2C19 inh 50.5*, CYP2C9 inh 41.2, Measles CPE 16.1, CYP2C9 activ 0.6 and CYP2C19 act 0.5.
CCCCn1c(O)c(C(CC)=NCc2cc(OC)cc(OC)c2)c(=O)[nH]c1=O was read as CYP2C19 inh 86.6*, CYP2C9 inh 94.5*, Measles CPE 4.8, CYP2C9 activ 0.1 and CYP2C19 act 0.1.
Fc1ccc(CCNCc2cccc(Cl)c2)cc1 was read as CYP2C19 inh 91.6*, CYP2C9 inh 6.8, Measles CPE 4.6, CYP2C9 activ 0.9 and CYP2C19 act 0.1.
`CC(=O)C1C2c3ccccc3OC1(C)N=c1s/c(=C/c3cnn(C)c3)c(=O)n12` (stereo not drawn) gave CYP2C19 inh 5.8, CYP2C9 inh 26.5, Measles CPE 15.3, CYP2C9 activ 0.7 and CYP2C19 act 0.9.
For Cc1cc(OCc2nn[nH]n2)c2c3c(c(=O)oc2c1)CCC3 the results were CYP2C19 inh -5.2, CYP2C9 inh 44.2, Measles CPE 41.4, CYP2C9 activ 0.6 and CYP2C19 act 1.1.
For CCCCN1C(=O)NC(=O)C2(Cc3ccccc3N3CCOCC32)C1=O (stereo not drawn) the results were CYP2C19 inh 70.5*, CYP2C9 inh 66.8*, Measles CPE 11.4, CYP2C9 activ 0.3 and CYP2C19 act 0.3.
Screening Fc1ccc(C2=CCN(C(c3ccc(Cl)cc3)c3nnnn3Cc3ccccc3)CC2)cc1 (stereo not drawn) returned Measles CPE 4.3.
For CN(C)CC1CSCCC1(O)c1ccc(C(F)(F)F)cc1 (stereo not drawn) the results were Measles CPE 16.0.
`CCC(=NCCCn1ccnc1)c1c(O)n(Cc2ccccc2)c(=O)[nH]c1=O` gave CYP2C19 inh 94.5*, CYP2C9 inh 97.4*, Measles CPE 3.3, CYP2C9 activ 0 and CYP2C19 act 0.1.
CC(=O)OC1N=C(c2ccccc2)c2cc(Br)ccc2N(C)C1=O (stereo not drawn) was read as CYP2C19 inh -3.8, CYP2C9 inh 7.3, Measles CPE 2.2, CYP2C9 activ 0.9 and CYP2C19 act 1.
Screening N#CC1=C(N)Oc2c(c(=O)oc3ccccc23)C1c1ccncc1 (stereo not drawn) returned CYP2C19 inh 57.2*, CYP2C9 inh 95.5*, Measles CPE 3.3, CYP2C9 activ 0 and CYP2C19 act 0.4.
CCCCn1c(O)c(C(C)=NCc2cc(OC)cc(OC)c2)c(=O)[nH]c1=O was read as CYP2C19 inh 86.6*, CYP2C9 inh 98.0*, Measles CPE 5.3, CYP2C9 activ 0 and CYP2C19 act 0.1.
`Cc1ccc(NC(=O)c2cn(CCC#N)nc2-c2ccc3c(c2)OCCO3)c([N+](=O)[O-])c1` gave Measles CPE 10.2.
`CCC(=O)c1cc(F)c(N2CCN(CC)CC2)cc1C` gave CYP2C19 inh 2.3, CYP2C9 inh -7.1, Measles CPE 14.2, CYP2C9 activ 1.1 and CYP2C19 act 1.
Fc1ccc2c(c1)nnn2C1CCN(Cc2c(Cl)cccc2Cl)CC1 was read as Measles CPE 10.6.
For CCOP(=S)(OCC)SCC(=O)NC(C)(CC)C(=O)O (stereo not drawn) the results were CYP2C19 inh -15.0, CYP2C9 inh 84.0*, Measles CPE -0.2, CYP2C9 activ 0.2 and CYP2C19 act 1.1.
